Experimental data as given in the supplement of paper PMC4466140.

Columns and labels:
Test in all cases: SPOT peptide array binding signal intensity (averaged, normalized) (arbitrary units (background-subtracted, floor 0; scale differs between SH3 domains)); higher = stronger binding of the SH3 domain to the peptide
AgAbp1 = target: AgAbp1
Summary of the method: (§1)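 Spot intensities were captured after detection with anti-GST antibody, an HRP-linked anti-mouse secondary and luminol, and quantified with Genespotter. The probes were GST-fused SH3 domains from four yeast species, produced in E. coli BL21(DE3), purified on glutathione Sepharose and incubated at 10 μg/ml overnight at 4°C on cellulose-bound synthetic 15-mer peptides with cysteines replaced by serines. Binding signal is the normalized, background-subtracted spot intensity averaged over replicates, and its arbitrary units differ between domains.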

AgBbc1 = target: AgBbc1
Summary of the method: as §1

AgBem1-D1 = target: AgBem1-D1
Summary of the method: as §1

AgBzz1-D1 = target: AgBzz1-D1
Summary of the method: as §1

AgBzz1-D2 = target: AgBzz1-D2
Summary of the method: as §1

AgCyk3 = target: AgCyk3
Summary of the method: as §1

AgFus1 = target: AgFus1
Summary of the method: as §1

AgHof1 = target: AgHof1
Summary of the method: as §1

AgHse1 = target: AgHse1
Summary of the method: as §1

AgLsb1 = target: AgLsb1
Summary of the method: as §1

AgLsb4 = target: AgLsb4
Summary of the method: as §1

AgMyo5 = target: AgMyo5
Summary of the method: as §1

AgNbp2 = target: AgNbp2
Summary of the method: as §1

AgRvs167 = target: AgRvs167
Summary of the method: as §1

AgSho1 = target: AgSho1
Summary of the method: as §1

AgSla1-D1-D2 = target: AgSla1-D1-D2
Summary of the method: as §1

AgSla1-D3 = target: AgSla1-D3
Summary of the method: as §1

CaAbp1-D1 = target: CaAbp1-D1
Summary of the method: as §1

CaAbp1-D2 = target: CaAbp1-D2
Summary of the method: as §1

CaBbc1 = target: CaBbc1
Summary of the method: as §1

CaBem1-D1 = target: CaBem1-D1
Summary of the method: as §1

CaBzz1-D1 = target: CaBzz1-D1
Summary of the method: as §1

CaBzz1-D2 = target: CaBzz1-D2
Summary of the method: as §1

CaCyk3 = target: CaCyk3
Summary of the method: as §1

CaFus1 = target: CaFus1
Summary of the method: as §1

CaHof1 = target: CaHof1
Summary of the method: as §1

CaHse1 = target: CaHse1
Summary of the method: as §1

CaLsb1 = target: CaLsb1
Summary of the method: as §1

CaLsb4 = target: CaLsb4
Summary of the method: as §1

CaMyo5 = target: CaMyo5
Summary of the method: as §1

CaNbp2 = target: CaNbp2
Summary of the method: as §1

CaRvs167 = target: CaRvs167
Summary of the method: as §1

CaRvs167-3 = target: CaRvs167-3
Summary of the method: as §1

CaSho1 = target: CaSho1
Summary of the method: as §1

CaSla1-D1-D2 = target: CaSla1-D1-D2
Summary of the method: as §1

CaSla1-D3 = target: CaSla1-D3
Summary of the method: as §1

ScAbp1 = target: ScAbp1
Summary of the method: as §1

ScBbc1 = target: ScBbc1
Summary of the method: as §1

ScBem1-D1 = target: ScBem1-D1
Summary of the method: as §1

ScBzz1-D1 = target: ScBzz1-D1
Summary of the method: as §1

ScBzz1-D2 = target: ScBzz1-D2
Summary of the method: as §1

ScCyk3 = target: ScCyk3
Summary of the method: as §1

ScFus1 = target: ScFus1
Summary of the method: as §1

ScHof1 = target: ScHof1
Summary of the method: as §1

ScHse1 = target: ScHse1
Summary of the method: as §1

ScLsb1 = target: ScLsb1
Summary of the method: as §1

ScLsb2 = target: ScLsb2
Summary of the method: as §1

ScLsb3 = target: ScLsb3
Summary of the method: as §1

ScLsb4 = target: ScLsb4
Summary of the method: as §1

ScMyo3 = target: ScMyo3
Summary of the method: as §1

ScMyo5 = target: ScMyo5
Summary of the method: as §1

ScNbp2 = target: ScNbp2
Summary of the method: as §1

ScPex13 = target: ScPex13
Summary of the method: as §1

ScRvs167 = target: ScRvs167
Summary of the method: as §1

ScSho1 = target: ScSho1
Summary of the method: as §1

ScSla1-D1-D2 = target: ScSla1-D1-D2
Summary of the method: as §1

ScSla1-D3 = target: ScSla1-D3
Summary of the method: as §1

SpAbp1-D1 = target: SpAbp1-D1
Summary of the method: as §1

SpBbc1 = target: SpBbc1
Summary of the method: as §1

SpBzz1-D1 = target: SpBzz1-D1
Summary of the method: as §1

SpBzz1-D2 = target: SpBzz1-D2
Summary of the method: as §1

SpCyk3 = target: SpCyk3
Summary of the method: as §1

SpHof1 = target: SpHof1
Summary of the method: as §1

SpHof1-2 = target: SpHof1-2
Summary of the method: as §1

SpHof1-3 = target: SpHof1-3
Summary of the method: as §1

SpHse1 = target: SpHse1
Summary of the method: as §1

SpLsb1 = target: SpLsb1
Summary of the method: as §1

SpLsb4 = target: SpLsb4
Summary of the method: as §1

SpMyo1 = target: SpMyo1
Summary of the method: as §1

SpNbp2 = target: SpNbp2
Summary of the method: as §1

SpPex13 = target: SpPex13
Summary of the method: as §1

SpRvs167 = target: SpRvs167
Summary of the method: as §1

SpSla1-D1-D2 = target: SpSla1-D1-D2
Summary of the method: as §1

SpSla1-D3 = target: SpSla1-D3
Summary of the method: as §1

VTHRLRISIPGITGR
SPOT peptide array binding signal intensity (AgAbp1): 9
SPOT peptide array binding signal intensity (AgBbc1): 193
SPOT peptide array binding signal intensity (AgBem1-D1): 126
SPOT peptide array binding signal intensity (AgBzz1-D1): 58
SPOT peptide array binding signal intensity (AgBzz1-D2): 136
SPOT peptide array binding signal intensity (AgCyk3): 25
SPOT peptide array binding signal intensity (AgFus1): 1200
SPOT peptide array binding signal intensity (AgHof1): 20.8
SPOT peptide array binding signal intensity (AgHse1): 650
SPOT peptide array binding signal intensity (AgLsb1): 4.5
SPOT peptide array binding signal intensity (AgLsb4): 430
SPOT peptide array binding signal intensity (AgMyo5): 1.75
SPOT peptide array binding signal intensity (AgNbp2): 123
SPOT peptide array binding signal intensity (AgRvs167): 20
SPOT peptide array binding signal intensity (AgSho1): 146
SPOT peptide array binding signal intensity (AgSla1-D1-D2): 88
SPOT peptide array binding signal intensity (AgSla1-D3): 3
SPOT peptide array binding signal intensity (CaAbp1-D1): 286
SPOT peptide array binding signal intensity (CaAbp1-D2): 146
SPOT peptide array binding signal intensity (CaBbc1): 234
SPOT peptide array binding signal intensity (CaBem1-D1): 36
SPOT peptide array binding signal intensity (CaBzz1-D1): 252
SPOT peptide array binding signal intensity (CaBzz1-D2): 114
SPOT peptide array binding signal intensity (CaCyk3): 39.5
SPOT peptide array binding signal intensity (CaFus1): 1410
SPOT peptide array binding signal intensity (CaHof1): 1.75
SPOT peptide array binding signal intensity (CaHse1): 56.8
SPOT peptide array binding signal intensity (CaLsb1): 1.25
SPOT peptide array binding signal intensity (CaLsb4): 47.5
SPOT peptide array binding signal intensity (CaMyo5): 34
SPOT peptide array binding signal intensity (CaNbp2): 882
SPOT peptide array binding signal intensity (CaRvs167): 640
SPOT peptide array binding signal intensity (CaRvs167-3): 2060
SPOT peptide array binding signal intensity (CaSho1): 1000
SPOT peptide array binding signal intensity (CaSla1-D1-D2): 16
SPOT peptide array binding signal intensity (CaSla1-D3): 252
SPOT peptide array binding signal intensity (ScAbp1): 9
SPOT peptide array binding signal intensity (ScBbc1): 16.2
SPOT peptide array binding signal intensity (ScBem1-D1): 33.5
SPOT peptide array binding signal intensity (ScBzz1-D1): 44.5
SPOT peptide array binding signal intensity (ScBzz1-D2): 374
SPOT peptide array binding signal intensity (ScCyk3): 82
SPOT peptide array binding signal intensity (ScFus1): 1730
SPOT peptide array binding signal intensity (ScHof1): 1
SPOT peptide array binding signal intensity (ScHse1): 1450
SPOT peptide array binding signal intensity (ScLsb1): 65
SPOT peptide array binding signal intensity (ScLsb2): 25
SPOT peptide array binding signal intensity (ScLsb3): 327
SPOT peptide array binding signal intensity (ScLsb4): 42
SPOT peptide array binding signal intensity (ScMyo3): ≤ 0
SPOT peptide array binding signal intensity (ScMyo5): 1.75
SPOT peptide array binding signal intensity (ScNbp2): 295
SPOT peptide array binding signal intensity (ScPex13): 7.5
SPOT peptide array binding signal intensity (ScRvs167): 45.2
SPOT peptide array binding signal intensity (ScSho1): 946
SPOT peptide array binding signal intensity (ScSla1-D1-D2): 159
SPOT peptide array binding signal intensity (ScSla1-D3): 46
SPOT peptide array binding signal intensity (SpAbp1-D1): 95.5
SPOT peptide array binding signal intensity (SpBbc1): 32.8
SPOT peptide array binding signal intensity (SpBzz1-D1): 396
SPOT peptide array binding signal intensity (SpBzz1-D2): ≤ 0
SPOT peptide array binding signal intensity (SpCyk3): 9
SPOT peptide array binding signal intensity (SpHof1): 353
SPOT peptide array binding signal intensity (SpHof1-2): 71
SPOT peptide array binding signal intensity (SpHof1-3): 594
SPOT peptide array binding signal intensity (SpHse1): 526
SPOT peptide array binding signal intensity (SpLsb1): 8.25
SPOT peptide array binding signal intensity (SpLsb4): 42
SPOT peptide array binding signal intensity (SpMyo1): 1
SPOT peptide array binding signal intensity (SpNbp2): 1510
SPOT peptide array binding signal intensity (SpPex13): 17
SPOT peptide array binding signal intensity (SpRvs167): 68.8
SPOT peptide array binding signal intensity (SpSla1-D1-D2): ≤ 0
SPOT peptide array binding signal intensity (SpSla1-D3): 10
